From PubChem BioAssay (Tox21)
Results filed as inconclusive are left out. A call without a number means that no potency is given here. Activity calls are given as the source filed them. Calls follow the shape of the dose curve; as a rule, active = well fitted cell-killing curve with a large enough effect in the repeat runs; inconclusive = weak or mixed curves, or effect the other way; inactive = flat fitted curve, though single readings scatter.
Potency is read from the fitted curve at half-maximal effect.

Assay: qHTS RealTime-Glo MT Cell Viability Assay in HEK293 cells - 24 hour (AID 1224886); also: nearly all actives have a fitted effect of over 50% in size; as to activity change, negative = cytotoxicity: top concentration of the series differs between compounds
Settings: RealTime-Glo luminescence; series mostly up to 76.8 µM
How it was run: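 Nonlytic real-time viability readout: viable cells convert prosubstrate to NanoLuc substrate, giving luminescence proportional to live cell number. HEK293, 600 cells/well, compound added after 5 h, continuous culture at 37 C.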
In the case of `CC1=CCC(=C(C)C)CC1`, the Potency is reported as “inactive”.
With `C=Cc1ccccc1C=C` the Potency was “inactive”.
For `CCc1oc2ccccc2c1C(=O)c1cc(I)c(O)c(I)c1`, the Potency was “inactive”.
For `CC(C)CCCCCOC(=O)CCS`, the Potency was “inactive”.
In the case of `CCOC(=O)NNc1ccc(N(CC)CC(C)O)nn1` (centres undefined), the Potency is reported as “inactive”.
For `NC[C@H]1O[C@H](O[C@H]2[C@H](O[C@@H]3O[C@H](CO)[C@@H](O)[C@H]3O)C(O)[C@H](N)C[C@@H]2N)[C@H](N)[C@@H](O)[C@@H]1O` (some centres undefined), the activity change, negative = cytotoxicity was 4.78% [at 6.97 µM] (inactive).
For `COc1cc2nc(N3CCN(C(=O)c4ccco4)CC3)nc(N)c2cc1OC`, the activity change, negative = cytotoxicity was -15.4% [at 15.8 µM] (inactive).
For `CC(C(=O)O)c1ccc2c(c1)[nH]c1ccc(Cl)cc12` (centres undefined), the Potency was “inactive”.
For `Fc1ccc(C(c2ccc(F)cc2)N2CCNCC2)cc1`, the Potency was “inactive”.
With `CCCCN(CCCC)CC(O)c1cc(Cl)cc2c1-c1ccc(Cl)cc1/C2=C/c1ccc(Cl)cc1` (centres undefined) the Potency was “inactive”.
In the case of `C#C[C@]1(OC(C)=O)CC[C@H]2[C@@H]3CCC4=C[C@@H](OC(C)=O)CC[C@@H]4[C@H]3CC[C@@]21C`, the Potency is reported as 21.3 µM (active).
With `CC1(C)CC(O)CC(C)(C)N1` the Potency was “inactive”.
For `COC(C)=O`, the Potency was “inactive”.
In the case of `O=C(O)c1cc(O)c2ccccc2c1O`, the Potency is reported as 43.6 µM (active).
In the case of `OC/C=C/CO`, the Potency is reported as “inactive”.
In the case of `Nc1ccc(C(=O)O)c(O)c1`, the Potency is reported as “inactive”.
With `CCCCCCOC(=O)C(C)CC` (centres undefined) the Potency was “inactive”.
In the case of `CC(C)=CCNc1ncnc2c1ncn2[C@@H]1O[C@H](CO)[C@@H](O)[C@H]1O`, the Potency is reported as “inactive”.
With `C#Cc1ccc(-c2ccccc2F)cc1` the Potency was “inactive”.
For `COc1ccc(NC(=O)CC(C)=O)cc1`, the Potency was “inactive”.
With `CCCCNS(=O)(=O)c1ccc(C)cc1` the Potency was “inactive”.
For `CC1=Nc2ccccc2C1(C)C`, the Potency was “inactive”.
With `COc1cccc(OC)c1C(=O)O` the Potency was “inactive”.
In the case of `S=c1nccc[nH]1`, the Potency is reported as “inactive”.
In the case of `Cc1cc(C)c(/C=C2\C(=O)Nc3ccccc32)[nH]1`, the Potency is reported as “inactive”.
In the case of `CCC(=O)OC(=O)CC`, the Potency is reported as “inactive”.
With `C=CC(=O)Nc1cc2c(Nc3ccc(F)c(Cl)c3)ncnc2cc1OCCCN1CCOCC1` the Potency was 10.7 µM (active).
For `FC(F)(F)c1cccc(Cl)c1`, the Potency was “inactive”.
In the case of `CCOC(=O)c1ccc(C2CCC(NC[C@H](O)COc3ccc(O)c(NS(C)(=O)=O)c3)CC2)cc1` (some centres undefined), the Potency is reported as 20.2 µM (active).
